The whole screen tested about 5,500 compounds, of which about 2,000 (36%) were called active. About 18% were inconclusive and are not listed. No stated cut-off is given here; in the data, active means normalized growth mostly below about 0.91 (no sharp cut-off); inconclusive means no clear call, values can overlap the other calls; inactive means mostly above about 0.92. The list shows a part of the results.
Experiment: chemical genetic growth profiling, strain panel (AID 1159580);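 further: tested at 20 µM; growth read once vehicle control cultures reached saturation at 30 °C; 1 = growth at the plate median or of vehicle wells; lower values mean less growth of the strain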
Settings: S. cerevisiae deletion strains, growth OD

Measured: normalized growth

COc1cc2ccc(=O)oc2c(OC)c1OC
inactive: locus YAL021C, strain ccr4, active compounds read low 1 | locus YAL026C, strain drs2, active compounds read low 0.983 | locus YAL030W, strain snc1, active compounds read low 0.98 | locus YBL061C, strain skt5, active compounds read low 0.997 | locus YBR009C, strain hhf1, active compounds read low 0.998 | locus YBR021W, strain FUR4, active compounds read low 0.97 | locus YBR023C, strain chs3, active compounds read low 0.995 | locus YBR171W, strain sec66, active compounds read low 0.974 | locus YBR229C, strain ROT2, active compounds read low 1.02 | locus YBR231C, strain swc5, active compounds read low 1.02 | locus YBR279W, strain paf1, active compounds read low 0.991 | locus YCL011C, strain gbp2, active compounds read low 0.977 | locus YCL016C, strain dcc1, active compounds read low 0.971 | locus YCL029C, strain bik1, active compounds read low 1.03 | locus YCL069W, strain vba3, active compounds read low 0.975 | locus YCR088W, strain abp1, active compounds read low 0.98 | locus YDL005C, strain med2, active compounds read low 0.977 | locus YDL035C, strain GPR1, active compounds read low 1.04 | locus YDL040C, strain nat1, active compounds read low 0.978 | locus YDL074C, strain BRE1, active compounds read low 1.03 | locus YDL101C, strain DUN1, active compounds read low 1.02 | locus YDL134C, strain PPH21, active compounds read low 1.02 | locus YDL185W, strain tfp1, active compounds read low 1.03 | locus YDL192W, strain arf1, active compounds read low 1.01 | locus YDR001C, strain nth1, active compounds read low 1 | locus YDR069C, strain doa4, active compounds read low 0.99 | locus YDR101C, strain arx1, active compounds read low 1 | locus YDR137W, strain rgp1, active compounds read low 0.997 | locus YDR159W, strain sac3, active compounds read low 1.04 | locus YDR162C, strain NBP2, active compounds read low 1.05 | locus YDR195W, strain ref2 0.984 | locus YDR297W, strain sur2, active compounds read low 0.997 | locus YDR318W, strain mcm21, active compounds read low 1.03 | locus YDR334W, strain swr1, active compounds read low 0.98 | locus YDR335W, strain msn5, active compounds read low 0.973 | locus YDR388W, active compounds read low 1.02 | locus YDR392W, strain spt3, active compounds read low 1 | locus YDR502C, strain sam2, active compounds read low 1.02 | locus YEL003W, strain gim4, active compounds read low 0.968 | locus YEL037C, strain rad23, active compounds read low 0.987 | locus YEL061C, strain CIN8 (second series), active compounds read low 0.996 | locus YER015W, strain faa2, active compounds read low 0.995 | locus YER016W, strain bim1, active compounds read low 0.959 | locus YER110C, active compounds read low 1.01 | locus YER111C, strain swi4, active compounds read low 0.979 | locus YER155C, strain BEM2 (second series), active compounds read low 0.982 | locus YER155C, strain BEM2, active compounds read low 1 | locus YER167W, strain BCK2, active compounds read low 1.02 | locus YFR010W, strain ubp6, active compounds read low 1.01 | locus YGL078C, strain dbp3, active compounds read low 1.04 | locus YGL086W, strain mad1, active compounds read low 1 | locus YGL167C, strain pmr1, active compounds read low 0.983 | locus YGL173C, strain kem1, active compounds read low 0.956 | locus YGL227W, strain vid30, active compounds read low 0.976 | locus YGL240W, strain doc1, active compounds read low 0.985 | locus YGL248W, strain PDE1, active compounds read low 1.03 | locus YGL253W, strain hxk2, active compounds read low 0.992 | locus YGR135W, strain pre9, active compounds read low 1.04 | locus YGR229C, strain SMI1, active compounds read low 1.01 | locus YGR252W, strain gcn5, active compounds read low 1 | locus YHR013C, strain ard1, active compounds read low 0.953 | locus YHR027C, strain rpn1, active compounds read low 0.996 | locus YHR079C, strain IRE1 (second series), active compounds read low 1.01 | locus YHR094C, strain hxt1, active compounds read low 1.02 | locus YHR129C, strain ARP1, active compounds read low 1.01 | locus YHR142W, strain chs7, active compounds read low 0.951 | locus YHR200W, strain rpn10, active compounds read low 1.02 | locus YIL066C, strain RNR3, active compounds read low 1.03 | locus YIL073C, strain SPO22, active compounds read low 1.07 | locus YIL125W, strain kgd1, active compounds read low 1.01 | locus YIR030C, strain dcg1, active compounds read low 1.02 | locus YJL092W, strain hpr5, active compounds read low 0.967 | locus YJL095W, strain BCK1 (second series), active compounds read low 0.978 | locus YJL095W, strain BCK1, active compounds read low 1.02 | locus YJL115W, strain asf1, active compounds read low 0.987 | locus YJL129C, strain trk1, active compounds read low 0.961 | locus YJL134W, strain LCB3, active compounds read low 1.01 | locus YJL154C, strain vps35, active compounds read low 0.979 | locus YJL164C, strain tpk1, active compounds read low 0.991 | locus YJL166W, strain qcr8, active compounds read low 0.978 | locus YJL168C, strain set2, active compounds read low 1.02 | locus YJL187C, strain SWE1 (second series), active compounds read low 1.02 | locus YKL009W, strain mrt4, active compounds read low 1.07 | locus YKL068W, active compounds read low 0.996 | locus YKL085W, strain MDH1 (second series), active compounds read low 1.01 | locus YKL085W, strain MDH1, active compounds read low 1.01 | locus YKL160W, strain elf1, active compounds read low 0.965 | locus YKL190W, strain CNB1, active compounds read low 1.01 | locus YKR001C, strain vps1, active compounds read low 0.992 | locus YKR026C, strain gcn3, active compounds read low 1 | locus YKR091W, strain srl3, active compounds read low 0.964 | locus YLL001W, strain dnm1, active compounds read low 0.987 | locus YLL026W, active compounds read low 0.992 | locus YLL041C, strain sdh2, active compounds read low 0.979 | locus YLR027C, strain aat2, active compounds read low 0.987 | locus YLR039C, strain RIC1, active compounds read low 1.07 | locus YLR058C, strain SHM2, active compounds read low 1.04 | locus YLR102C, strain apc9, active compounds read low 1.02 | locus YLR221C, strain rsa3, active compounds read low 1.02 | locus YLR258W, strain gsy2, active compounds read low 0.992 | locus YLR262C, strain YPT6 (second series), active compounds read low 1 | locus YLR268W, strain sec22, active compounds read low 1.03 | locus YLR320W, strain mms22, active compounds read low 1.02 | locus YLR342W, strain FKS1, active compounds read low 0.979 | locus YLR357W, strain rsc2, active compounds read low 0.964 | locus YLR370C, strain arc18, active compounds read low 0.979 | locus YLR371W, strain rom2, active compounds read low 1.01 | locus YLR384C, strain iki3, active compounds read low 0.991 | locus YLR418C, strain cdc73, active compounds read low 1.03 | locus YML016C, strain PPZ1, active compounds read low 1.03 | locus YML032C, strain rad52, active compounds read low 0.996 | locus YML120C, strain ndi1, active compounds read low 0.979 | locus YML124C, strain tub3, active compounds read low 1.02 | locus YMR058W, strain fet3, active compounds read low 0.974 | locus YMR078C, strain ctf18, active compounds read low 1.02 | locus YMR125W, strain sto1, active compounds read low 0.976 | locus YMR129W, active compounds read low 0.991 | locus YMR205C, strain PFK2, active compounds read low 0.995 | locus YMR223W, strain ubp8, active compounds read low 0.999 | locus YMR231W, strain pep5, active compounds read low 0.98 | locus YMR307W, strain GAS1, active compounds read low 1.07 | locus YNL067W, strain RPL9B, active compounds read low 1.02 | locus YNL071W, strain lat1, active compounds read low 0.999 | locus YNL153C, strain GIM3, active compounds read low 1.02 | locus YNL209W, strain ssb2, active compounds read low 0.976 | locus YNL233W, strain BNI4, active compounds read low 1.01 | locus YNL248C, strain rpa49, active compounds read low 0.962 | locus YNL250W, strain rad50, active compounds read low 1.03 | locus YNL271C, strain bni1, active compounds read low 1.02 | locus YNL298W, strain CLA4, active compounds read low 0.999 | locus YNL307C, strain MCK1, active compounds read low 1.03 | locus YNL322C, strain KRE1 (second series), active compounds read low 0.971 | locus YNL322C, strain KRE1, active compounds read low 1.02 | locus YNR049C, strain mso1, active compounds read low 0.954 | locus YNR052C, strain pop2, active compounds read low 1.02 | locus YOL006C, strain TOP1, active compounds read low 1.06 | locus YOL012C, strain htz1 1.05 | locus YOL147C, strain pex11, active compounds read low 1.01 | locus YOR001W, strain rrp6, active compounds read low 1.02 | locus YOR061W, strain CKA2, active compounds read low 1.04 | locus YOR069W, strain VPS5, active compounds read low 1.01 | locus YOR070C, strain gyp1, active compounds read low 0.994 | locus YOR080W, strain dia2, active compounds read low 0.968 | locus YOR083W, strain WHI5, active compounds read low 0.952 | locus YOR106W, strain vam3, active compounds read low 0.969 | locus YOR136W, strain idh2, active compounds read low 1.03 | locus YOR144C, strain elg1, active compounds read low 1.02 | locus YOR184W, strain ser1, active compounds read low 1.04 | locus YOR265W, strain rbl2, active compounds read low 0.994 | locus YOR270C, strain vph1, active compounds read low 0.957 | locus YOR290C, strain snf2, active compounds read low 0.964 | locus YOR316C, strain cot1, active compounds read low 1.02 | locus YPL051W, strain arl3, active compounds read low 0.982 | locus YPL078C, strain atp4, active compounds read low 0.966 | locus YPL106C, strain sse1, active compounds read low 0.977 | locus YPL240C, strain hsp82, active compounds read low 0.986 | locus YPR119W, strain clb2, active compounds read low 1.01 | locus YPR141C, strain kar3, active compounds read low 1.02 | locus YPR163C, strain tif3, active compounds read low 1.03 | locus YPR167C, strain met16, active compounds read low 1.04 | strain wtn01, active compounds read low 1.02

Source: PubChem BioAssay AID1159580 (chemical genetic matrix, 2015)
